Data: PubChem BioAssay
The source made the active and inactive calls.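 How the source made its calls, unless noted: active means inhibition at or above 50% at 10 µM; inactive means inhibition below 50%.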

How the values were obtained:
[1] = inhibitors of TNFa-induced NFkB p65 translocation, primary screen, imaging, HUVEC, MLSMR starter and 10KST1 sets (AID 438;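 active means inhibition above 20% together with a positive visual image hit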;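 further: compound added about 3h40 before a 20 min TNFalpha stimulation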;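 on inhibition: signal is the nuclear over cytoplasmic p65 intensity ratio per well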); details: HUVEC TNFa-induced p65 nuclear translocation; cell count: measured here: nuclei count (cytotoxicity indicator), at 2.08 µM; inhibition: at 2 µM, stronger effect = higher value, 0% TNFa-plus-vehicle, 100% no-TNFa wells
[2] = inhibitors of mutant huntingtin aggregation, primary screen, imaging, exon1htt(103Q)mCFP cells, high-content imaging (AID 483;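 active means visual image review flags a hit and inhibition of aggregation exceeds 20%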;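 further: compound exposure lasted 3 days before fixation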;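 on nuclei count: percent of the per-plate median nuclei count of sample wells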); details: exon1htt(103Q)mCFP cell line, aggregate imaging, at 2 µM; inhibition of aggregation: stronger effect = higher value; nuclei count: measured here: cell count, toxicity
[3] = inhibitors of E-selectin induction by TNFa, primary screen, imaging, HUVEC, immunofluorescence, MLSMR starter and 10KST1 sets (AID 487;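 active means visually confirmed hit in the image check and inhibition above 20%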;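 on inhibition: signal is fraction of cell area covered by stained E-selectin grains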;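 on nuclei count: 100% = median nuclei count of all wells on the same plate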); details: HUVEC TNFalpha-induced E-selectin immunofluorescence imaging, at 2 µM; inhibition: stronger effect = higher value; nuclei count: measured here: cell number, toxicity
[4] = biological target: Voltage-gated potassium channel subunit beta-2 (Rattus norvegicus) (UniProt P62483); experiment: KvBeta enzyme negative modulators, primary screen, biochemical, NADPH fluorescence (AID 622;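 active means fluorescence slope higher than the sample average by over 3 SD, cut at about -0.22 in these data, passing the limit was not always enough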;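 further: slope of raw intensity against log time taken from 70 to 1610 s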); details: recombinant KvBeta, 4-cyanobenzaldehyde reduction, at 10 µM, stronger effect = higher value
[5] = biological target: Voltage-gated potassium channel subunit beta-2 (Rattus norvegicus) (UniProt P62483); experiment: KvBeta positive modulators, primary screen, biochemical, NADPH fluorescence (AID 623;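 active means NADPH fluorescence slope more negative than the mean of all samples by about 3 SD, 99.7% confidence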;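 further: fluorescence intensity change per second fitted from 20 to 320 s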); details: Recombinant KvBeta, NADPH fluorescence decrease slope, 10 min; at 10 µM; stronger effect = lower value
[6] = biological target: Alpha-2C adrenergic receptor (Homo sapiens) (UniProt P18825); experiment: modulators of alpha2C/GIRK thallium flux, primary screen, cell-based, HEK293 alpha2C/GIRK1/2 (AID 624;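 active means fluorescence slope after compound addition differing from the mean of all screened samples at 99.7% confidence, in either direction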;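 further: slope of fluorescence ratio to pre-addition baseline per second over 15 to 24 s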); details: thallium flux BTC fluorescence, at 10 µM, actives lie on both sides
[7] = inhibitors of Sendai virus-induced IRF3 signaling, primary screen, TLR/RLR signaling modifier project, cell-based, Sendai virus stimulus, luciferase, 10K MLSCN set (AID 602276); details: HEK293 RL24 IRF3 luciferase reporter, at 10 µM, stronger effect = higher value;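 further: firefly luciferase from ISG56 promoter only with Renilla not read in this screen; 0% = Sendai virus plus DMSO and 100% = medium plus DMSO without virus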
[8] = inhibitors of poly I:C-induced TLR3 signaling, primary screen, cell-based, poly I:C stimulus, luciferase, 10K MLSCN set (AID 602277;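 active means inhibition of the reporter signal at or above 50%; inactive means inhibition below 50%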); details: HEK293-TLR3 RL24 IRF3 luciferase reporter, at 10 µM, stronger effect = higher value

Sequence of Voltage-gated potassium channel subunit beta-2 (Rattus norvegicus) (P62483 whole entry, looked up): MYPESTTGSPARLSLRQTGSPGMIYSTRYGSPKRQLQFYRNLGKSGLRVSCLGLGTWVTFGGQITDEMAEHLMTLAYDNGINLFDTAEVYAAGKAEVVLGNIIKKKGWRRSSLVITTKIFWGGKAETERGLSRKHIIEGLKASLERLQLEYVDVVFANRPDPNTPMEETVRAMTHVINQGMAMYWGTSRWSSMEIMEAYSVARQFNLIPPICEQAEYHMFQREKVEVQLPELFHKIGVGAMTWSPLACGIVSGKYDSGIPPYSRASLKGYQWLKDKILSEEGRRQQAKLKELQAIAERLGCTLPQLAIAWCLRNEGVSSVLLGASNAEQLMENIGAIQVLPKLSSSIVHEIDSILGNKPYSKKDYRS
Sequence of Alpha-2C adrenergic receptor (Homo sapiens) (P18825 whole entry, looked up): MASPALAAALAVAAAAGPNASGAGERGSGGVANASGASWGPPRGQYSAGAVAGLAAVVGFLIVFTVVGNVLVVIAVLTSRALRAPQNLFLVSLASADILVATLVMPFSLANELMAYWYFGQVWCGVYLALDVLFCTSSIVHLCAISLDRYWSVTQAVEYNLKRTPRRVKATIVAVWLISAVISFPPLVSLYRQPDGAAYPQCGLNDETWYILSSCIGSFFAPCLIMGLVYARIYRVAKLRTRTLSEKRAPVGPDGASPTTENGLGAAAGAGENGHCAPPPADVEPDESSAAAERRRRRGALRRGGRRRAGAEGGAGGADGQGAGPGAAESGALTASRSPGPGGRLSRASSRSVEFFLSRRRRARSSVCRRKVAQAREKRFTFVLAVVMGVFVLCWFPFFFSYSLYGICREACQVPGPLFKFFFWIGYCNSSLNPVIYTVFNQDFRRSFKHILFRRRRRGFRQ

Which cell count [1] does the source give for `O=C(C(c1ccccc1)c1ccccc1)N1CCN(Cc2ccccn2)CC1` here?
The cell count was 357.

And the inhibition [1]?
Its inhibition is -7.5% (inactive).

What about the inhibition of aggregation [2] of the same compound?
The inhibition of aggregation was 3.4% (inactive).

And the nuclei count [2]?
Its nuclei count is 98.4%.

What about the inhibition [3] of the same compound?
The inhibition was -11.4% (inactive).

And the nuclei count [3]?
Its nuclei count is 107%.

What about the fluorescence slope [4] of the same compound?
Its fluorescence slope is -0.369 (inactive).

And the NADPH fluorescence slope [5]?
The NADPH fluorescence slope was -1.3e-05 (inactive).

What about the slope [6] of the same compound?
Its slope is 0.00484 (inactive).

And the inhibition [7]?
The inhibition was 5.9% (inactive).

And the inhibition [8]?
Its inhibition is 18.2% (inactive).

Which results are given for `Cc1cc(NC(=O)COc2cccc(Oc3ccccc3)c2)no1`?
cell count [1]: 327; inhibition [1]: -0.9% (inactive); inhibition of aggregation [2]: -11.4% (inactive); nuclei count [2]: 80.8%; inhibition [3]: -61% (inactive); nuclei count [3]: 106%; fluorescence slope [4]: -0.375 (inactive); NADPH fluorescence slope [5]: -7.6e-05 (inactive); slope [6]: 0.0048 (inactive); inhibition [7]: 10.8% (inactive); inhibition [8]: 30.5% (inactive)

For `Cc1ccc(-c2nn3c(C)nnc3s2)cc1N`, which cell count [1] is on record?
The cell count was 385.

And the inhibition [1]?
The inhibition was 7.5% (inactive).

What about the inhibition of aggregation [2] of the same compound?
Its inhibition of aggregation is 9.7% (inactive).

And the nuclei count [2]?
The nuclei count was 82%.

And the inhibition [3]?
Its inhibition is 4.3% (inactive).

What about the nuclei count [3] of the same compound?
The nuclei count was 114%.

And the fluorescence slope [4]?
Its fluorescence slope is -0.405 (inactive).

What about the NADPH fluorescence slope [5] of the same compound?
Its NADPH fluorescence slope is -3e-05 (inactive).

And the slope [6]?
Its slope is 0.00541 (inactive).

And the inhibition [7]?
Its inhibition is -7.7% (inactive).

And the inhibition [8]?
The inhibition was -47.2% (inactive).

Which cell count [1] does the source give for `O=C(CSc1nnc2ccccn12)c1ccccc1` here?
Its cell count is 535.

And the inhibition [1]?
The inhibition was 7.7% (inactive).

And the inhibition of aggregation [2]?
The inhibition of aggregation was 2.2% (inactive).

And the nuclei count [2]?
Its nuclei count is 105%.

And the inhibition [3]?
The inhibition was 23.4% (inactive).

And the nuclei count [3]?
The nuclei count was 70.9%.

What about the fluorescence slope [4] of the same compound?
The fluorescence slope was -0.46 (inactive).

What about the NADPH fluorescence slope [5] of the same compound?
The NADPH fluorescence slope was 4e-05 (inactive).

What about the slope [6] of the same compound?
The slope was 0.00782 (inactive).

What about the inhibition [7] of the same compound?
Its inhibition is -34.1% (inactive).

What about the inhibition [8] of the same compound?
Its inhibition is -86.4% (inactive).

For `CCCCN(Cc1cc2cc(OC)ccc2[nH]c1=O)C(=O)c1ccccn1`, which cell count [1] is on record?
Its cell count is 339.

And the inhibition [1]?
The inhibition was -17.9% (inactive).

And the inhibition of aggregation [2]?
Its inhibition of aggregation is -18.3% (inactive).

And the nuclei count [2]?
The nuclei count was 101%.

And the inhibition [3]?
The inhibition was -11.8% (inactive).

What about the nuclei count [3] of the same compound?
Its nuclei count is 89.4%.

What about the fluorescence slope [4] of the same compound?
The fluorescence slope was -0.332 (inactive).

What about the NADPH fluorescence slope [5] of the same compound?
The NADPH fluorescence slope was -6.3e-05 (inactive).

And the slope [6]?
The slope was 0.00511 (inactive).

And the inhibition [7]?
The inhibition was -4.21% (inactive).

What about the inhibition [8] of the same compound?
Its inhibition is 98.1% (active).

Which cell count [1] does the source give for `CCOC(=O)c1cc2sc(C)cc2n1C(C)C(=O)OCC` (stereo not drawn) here?
The cell count was 291.

And the inhibition [1]?
Its inhibition is 0.5% (inactive).

What about the inhibition of aggregation [2] of the same compound?
The inhibition of aggregation was -7% (inactive).

And the nuclei count [2]?
Its nuclei count is 106%.

And the inhibition [3]?
The inhibition was -48.6% (inactive).

What about the nuclei count [3] of the same compound?
Its nuclei count is 123%.

What about the fluorescence slope [4] of the same compound?
Its fluorescence slope is -0.607 (inactive).

What about the NADPH fluorescence slope [5] of the same compound?
The NADPH fluorescence slope was -3.9e-05 (inactive).

What about the slope [6] of the same compound?
Its slope is 0.00348 (inactive).

What about the inhibition [7] of the same compound?
The inhibition was 18.2% (inactive).

And the inhibition [8]?
Its inhibition is 20.3% (inactive).

Which cell count [1] does the source give for `Cc1[nH]c2ccccc2c1Cc1nnc(SCC(=O)NCc2ccco2)o1` here?
The cell count was 428.

And the inhibition [1]?
The inhibition was -7.7% (inactive).

What about the inhibition of aggregation [2] of the same compound?
The inhibition of aggregation was 12.9% (inactive).

What about the nuclei count [2] of the same compound?
The nuclei count was 83.4%.

And the inhibition [3]?
Its inhibition is -24.9% (inactive).

What about the nuclei count [3] of the same compound?
Its nuclei count is 87%.

And the fluorescence slope [4]?
The fluorescence slope was -0.436 (inactive).

And the NADPH fluorescence slope [5]?
Its NADPH fluorescence slope is 1.9e-05 (inactive).

And the slope [6]?
Its slope is 0.0061 (inactive).

And the inhibition [7]?
The inhibition was -11.7% (inactive).

What about the inhibition [8] of the same compound?
Its inhibition is -28.3% (inactive).

Which results are given for `COc1ccc(OC)c(NC(=O)c2nnn(Cc3ccc(Br)cc3F)c2N)c1`?
cell count [1]: 777; inhibition [1]: 0.6% (inactive); inhibition of aggregation [2]: 20.9% (inactive); nuclei count [2]: 99.3%; inhibition [3]: -25.4% (inactive); nuclei count [3]: 116%; fluorescence slope [4]: -0.525 (inactive); NADPH fluorescence slope [5]: -1.8e-05 (inactive); slope [6]: 0.00503 (inactive); inhibition [7]: 1.6% (inactive); inhibition [8]: 5.74% (inactive)
